Reference: PubChem BioAssay (EPA / NIEHS)
Values joined by “and” are separate entries in the source; they are usually repeats but may differ in a detail not shown here. Identical values can stand only once. Records with an inconclusive call do not appear. Where a structure was tested more than once in an assay, its records may differ in their call. Active and inactive are the calls of the source. How the source made its calls: active means hit-call score of the fitted dose curve at least 0.9, where 1 is the maximum; inconclusive means response in the unintended direction; inactive means score below 0.9.

Columns and labels:
[1] = TOX21_p53_BLA_p2_viability: Viability Assessment in the Tox21 HCT-116 p53 Agonism Beta-lactamase Assay, Phase 2 (AID 2283591);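 further: compound exposure lasted 16 h at 37 °C; actives lower the ATP signal meaning cytotoxicity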
Method in brief: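 HCT-116 p53-bla cells (4000/well) rested 5 h at 37C, then received compounds in DMSO (217-fold dilution) for 16 h at 37C, 5% CO2. After the CCF4 read, CellTiter-Glo was added; ATP luminescence was read after 30 min at room temperature.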

[2] = TOX21_p53_BLA_p4_viability: Viability Assessment in the Tox21 HCT-116 p53 Agonism Beta-lactamase Assay, Phase 4 (AID 2283597);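 further: hits lower the luminescence signal meaning cytotoxicity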
Method in brief: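 We seeded HCT116 p53 reporter cells at 4000/well and waited 5 h. We then added compounds in DMSO at a 217-fold dilution and incubated for 16 h. Viability was read as CellTiter-Glo luminescence after 30 min at RT.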

[3] = ATG_XTT_Cytotoxicity: Cytotoxicity Assessment in the Attagene TRANS-FACTORIAL HepG2 Assay (AID 2283584);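 on AC50: cells exposed to compound for 24 h before reading; active means loss of viability signal versus DMSO baseline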
Method in brief: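 XTT readout of cell number in transfected HepG2 cells, 24 h post-dosing; DMSO serves as negative control and baseline, with activity taken as loss of viability signal.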

[4] = target: Cellular tumor antigen p53 (Homo sapiens) (UniProt P04637); test: TOX21_p53_BLA_p2_ratio: Tox21 HCT-116 p53 Agonism Beta-lactamase Assay, Ratio, Phase 2 (AID 2283592)
Method in brief: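 In this cell-based reporter format, HCT116 cells were dosed with chemicals delivered from DMSO by 217-fold dilution and incubated 16 h at 37C. Emission at 460 and 530 nm after 2 h CCF4-AM loading provided the ratio, fitted upward versus DMSO.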

[5] = TOX21_p53_BLA_p3_viability: Viability Assessment in the Tox21 HCT-116 p53 Agonism Beta-lactamase Assay, Phase 3 (AID 2283593);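 further: cells exposed to compound for 16 h before reading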
Method in brief: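 HCT-116 cells (4000/well) rested 5 h at 37C, then got DMSO compounds by pin tool (217-fold dilution) for 16 h at 37C, 5% CO2. After the bla read, CellTiter-Glo was added and luminescence read at 30 min, room temperature.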

[6] = target: Cellular tumor antigen p53 (Homo sapiens) (UniProt P04637); test: TOX21_p53_BLA_p3_ratio: Tox21 HCT-116 p53 Agonism Beta-lactamase Assay, Ratio, Phase 3 (AID 2283596)
Method in brief: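 HCT116 p53-bla cells (4000/well) given compound in DMSO (217-fold dilution) after 5 h, incubated 16 h at 37C. CCF4-AM substrate 2 h at room temperature; 460/530 nm emission ratio, gain fitted against DMSO.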

[7] = target: Cellular tumor antigen p53 (Homo sapiens) (UniProt P04637); test: TOX21_p53_BLA_p5_ratio: Tox21 HCT-116 p53 Agonism Beta-lactamase Assay, Ratio, Phase 5 (AID 2283599)
Method in brief: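 HCT-116 cells carrying a p53-inducible beta-lactamase reporter were seeded at 4000 cells/well and dosed after 5 h with compound in DMSO (217-fold dilution). After 16 h at 37C, CCF4-AM substrate was added for 2 h, and the 460/530 nm emission ratio was scored as gain-of-signal versus DMSO.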

[8] = TOX21_p53_BLA_p5_viability: Viability Assessment in the Tox21 HCT-116 p53 Agonism Beta-lactamase Assay, Phase 5 (AID 2283600)
Method in brief: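 Compounds, pinned from DMSO at 217-fold dilution, were left on the cells for 16 h. The viability endpoint was ATP content measured by CellTiter-Glo luminescence, where falling signal reflects cytotoxicity.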

Measured: AC50

Chain of Cellular tumor antigen p53 (Homo sapiens) (P04637 whole entry, looked up): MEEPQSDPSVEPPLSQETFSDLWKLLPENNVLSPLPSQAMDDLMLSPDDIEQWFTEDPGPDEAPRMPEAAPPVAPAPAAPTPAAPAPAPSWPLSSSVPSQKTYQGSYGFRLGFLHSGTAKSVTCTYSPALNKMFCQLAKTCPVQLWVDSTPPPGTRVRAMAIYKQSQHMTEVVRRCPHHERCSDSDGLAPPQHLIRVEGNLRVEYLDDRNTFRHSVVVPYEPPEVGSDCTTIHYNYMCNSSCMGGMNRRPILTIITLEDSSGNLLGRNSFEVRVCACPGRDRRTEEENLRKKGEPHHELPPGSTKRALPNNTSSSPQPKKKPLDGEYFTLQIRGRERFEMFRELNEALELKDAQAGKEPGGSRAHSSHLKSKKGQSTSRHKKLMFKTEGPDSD

O=C(CCCN1CCC(O)(c2ccc(Cl)cc2)CC1)c1ccc(F)cc1
inactive: [1]

O=C(c1ccccc1)c1ccccc1
inactive: [1] | [2]

CCCCc1oc2ccccc2c1C(=O)c1cc(I)c(OCCN(CC)CC)c(I)c1
active: [2] 31.3 µM and 50.9 µM and 23 µM

O=C1Cc2ccccc2N1c1c(Cl)cccc1Cl
inactive: [3]

CCc1cccc(CC)c1N(COC)C(=O)CS(=O)(=O)O
inactive: [3]

CC(C)CCOCCC(C)C
inactive: [3]

CCO[Si](CCC1CCC2OC2C1)(OCC)OCC (configuration not stated)
inactive: [3]

CC(C)(c1ccc(Oc2ccc(N)cc2)cc1)c1ccc(Oc2ccc(N)cc2)cc1
active: [3] 48.6 µM

C=C(c1ccc(C(=O)O)cc1)c1cc2c(cc1C)C(C)(C)CCC2(C)C
active: [3] 25.3 µM

C=CC(=O)OCCN(CC)CC
inactive: [3]

CCCCN(C)C
inactive: [3]

O=C1OC2(c3ccccc31)c1cc(I)c(O)c(I)c1Oc1c2cc(I)c(O)c1I
active: [4] 78.6 µM | [6] 87.3 µM | [7] 83 µM
inactive: [3] | [1] | [4] | [5] | [6] | [7] | [8]

CCCCCCCCCCCC
active: [3] 89.9 µM

CCCCCc1ccc(O)cc1
inactive: [3]

C=CC(=C)CC/C=C(\C)CCC=C(C)C
inactive: [3]

CCCCCCCCCCCC[N+](C)(C)Cc1ccccc1
active: [3] 24.2 µM and 31.9 µM

CCCCCCCCCCCCCCCC(=O)OC
inactive: [3] | [1]

O=C1C=CC(=O)N1c1cccc(N2C(=O)C=CC2=O)c1
inactive: [3]

CC1CNCC(C)O1 (configuration not stated)
inactive: [3]

CCCCCCCCC(C)=O
inactive: [3]

O=S(=O)(O)c1ccccc1
inactive: [3]

O=C(O)CN(CCCN(CC(=O)O)CC(=O)O)CC(=O)O
inactive: [3]

CCCCCCCC(OC)OC
inactive: [3]

O=C(NCc1ncc(C(F)(F)F)cc1Cl)c1c(Cl)cccc1Cl
inactive: [3]

c1cc[nH]c1
inactive: [3]

COc1ccc(C#N)cc1
inactive: [3]

CCOC(OCC)C(=O)c1ccccc1
inactive: [3]

C/C=C/C(=O)C1=C(C)CCCC1(C)C
inactive: [3]

Nc1ccn([C@@H]2O[C@H](CO)[C@@H](O)C2O)c(=O)n1 (some centres not stated)
inactive: [3]

CCOC(=O)c1nc(C(Cl)(Cl)Cl)n(-c2ccc(Cl)cc2Cl)n1
inactive: [3]

Cn1sccc1=O
inactive: [3]

CC(C)[C@@H]1CC[C@@H](C)C[C@H]1O
inactive: [3]

Cc1ccc(N=Nc2c(O)ccc3ccccc23)c(C)c1
inactive: [3]

COc1cccc(O)c1
inactive: [3]

CCCCCCOC(=O)c1ccc(O)cc1
active: [3] 149 µM | [4] 67.3 µM | [6] 86 µM | [7] 70.6 µM and 76.8 µM
inactive: [1] | [4] | [5] | [6] | [8]

O=C1c2ccc(O)c(O)c2C(=O)c2c(O)ccc(O)c21
inactive: [3]

COC1=CC(=O)C[C@@H](C)[C@]12Oc1c(Cl)c(OC)cc(OC)c1C2=O
inactive: [3]

COC(O)c1ccccc1 (configuration not stated)
inactive: [3]

COc1cc([N+](=O)[O-])ccc1N
inactive: [3] | [1] | [4] | [5]

COc1ccccc1NC(=O)c1cc2ccccc2cc1O
inactive: [3] | [1] | [5] | [6] | [7] | [8]
active: [4] 14 µM

c1cnc2c(c1)ccc1cccnc12
active: [4] 38.3 µM | [2] 41.8 µM
inactive: [3] | [1] | [4] | [5] | [6] | [7] | [8]

CNNCc1ccc(C(=O)NC(C)C)cc1
inactive: [3] | [1] | [4] | [5] | [6] | [7] | [8]

NCCN
inactive: [3] | [1] | [4] | [6] | [7] | [8]

O=C1c2ccccc2C(=O)c2c(O)c(O)cc(O)c21
active: [4] 42.8 µM
inactive: [3] | [1] | [6] | [2] | [7] | [8]

Cc1ccc(S(=O)(=O)O)cc1
inactive: [3] | [1] | [5] | [2] | [8]

CC=O
inactive: [3]
active: [4] 3.17 µM | [5] 86.1 µM | [6] 2.37 µM | [2] 47.9 µM | [7] 30.3 µM | [8] 74.4 µM

CN(C)c1ccc(C(=C2C=CC(=[N+](C)C)C=C2)c2ccccc2)cc1
active: [3] 10.1 µM and 7.71 µM | [4] 9.06 µM and 39.7 µM | [5] 1.15 µM | [6] 15.1 µM | [2] 1.36 µM and 23 µM | [7] 19.2 µM
inactive: [5] | [6] | [7] | [8]

CCCCCCc1ccc(N)cc1
inactive: [3] | [4] | [5] | [6] | [2] | [7] | [8]

CC(C)(C)c1ccc(O)c(O)c1
inactive: [3] | [1] | [4] | [5] | [6] | [2] | [7] | [8]

CCCCCCCCCCCCCCCCCC[N+](C)(C)Cc1ccccc1
inactive: [7]
active: [3] 29 µM | [1] 41.1 µM | [4] 74.3 µM | [5] 24.4 µM | [6] 60.6 µM | [8] 15 µM

CC(C)(C)c1ccc(CCC=O)cc1
inactive: [3] | [4] | [5] | [6] | [7]

CC1=CC(=O)c2ccccc2C1=O
active: [5] 35.7 µM and 36.7 µM | [6] 29.7 µM and 41.4 µM | [7] 40.7 µM | [8] 37.9 µM
inactive: [3] | [4] | [7] | [8]

O=S(=O)(O)c1ccc2cc(O)ccc2c1
inactive: [3] | [1] | [4] | [5] | [6] | [7] | [8]

CC(=O)CC(C)C
inactive: [3] | [1] | [4] | [6] | [7] | [8]

CCCCCCCCCCCC[N+](C)(C)CCCCCCCCCCCC
active: [3] 62.4 µM | [1] 23.5 µM | [4] 41.4 µM | [5] 50.7 µM | [6] 66.5 µM | [7] 56.6 µM | [8] 37 µM

CCCC=O
inactive: [3] | [1] | [2] | [7] | [8]

NNc1nc(-c2ccc([N+](=O)[O-])cc2)cs1
active: [4] 40.1 µM | [6] 55.7 µM | [2] 46.1 µM | [7] 39.6 µM
inactive: [3] | [5] | [8]

CCC(C)c1nccnc1OC (configuration not stated)
inactive: [3] | [4]

CCCCCCCCCC=CCC1CC(=O)OC1=O (configuration not stated)
inactive: [3] | [1] | [4] | [5] | [6] | [2] | [7] | [8]

CCOC(=O)CN[C@@H](C(=O)N1CC[C@H]1C(=O)NCc1ccc(/C(N)=N/O)cc1)C1CCCCC1
inactive: [3] | [4] | [5] | [6] | [2] | [8]

C=CC(=O)OCC(CO)(COCC(COC(=O)C=C)(COC(=O)C=C)COC(=O)C=C)COC(=O)C=C
active: [3] 29.3 µM | [4] 78.7 µM | [5] 3.91 µM | [2] 3.32 µM | [7] 82.5 µM | [8] 2.74 µM
inactive: [6]

CC(C)C=O
inactive: [3] | [1] | [5] | [2] | [7] | [8]

NC(=NCCCCCCN=C(N)/N=C(\N)Nc1ccc(Cl)cc1)/N=C(\N)Nc1ccc(Cl)cc1
inactive: [4] | [6] | [7]
active: [3] 31.6 µM | [4] 59.8 µM [middle of 4 runs] | [6] 72.6 µM [middle of 4 runs] | [7] 79.6 µM [middle of 4 runs]

CCCCCCCCCCCC(=O)NCCCN(C)C
inactive: [3]
active: [1] 44.2 µM | [4] 87.1 µM | [5] 47.3 µM | [6] 87.2 µM | [7] 86 µM | [8] 65.7 µM

O=c1cc(-c2ccccc2)oc2ccc3ccccc3c12
inactive: [3] | [4] | [5] | [6] | [2] | [7] | [8]

Oc1ccc(Cc2ccccc2O)cc1
inactive: [3] | [4] | [5] | [6] | [7]

c1ccc(CNc2ncnc3c2ncn3C2CCCCO2)cc1 (configuration not stated)
inactive: [3] | [1] | [5] | [8]

Cc1cc(=O)oc2cc(O)ccc12
active: [7] 65 µM and 38.4 µM
inactive: [3] | [1] | [4] | [5] | [6] | [7] | [8]

Cc1ccccc1C(OCCN(C)C)c1ccccc1 (configuration not stated)
inactive: [3] | [4] | [5] | [6]

Nc1cc(Cl)c(-c2cc(Cl)c(N)cc2Cl)cc1Cl
inactive: [3]
active: [4] 69 µM and 81.7 µM | [5] 70.8 µM and 63.8 µM | [6] 86.4 µM and 84.5 µM | [2] 40.7 µM and 29.6 µM | [7] 85.2 µM and 85.6 µM | [8] 71.8 µM and 61.9 µM

Nc1ccc(O)c(C(=O)O)c1
active: [7] 71.9 µM
inactive: [3] | [4] | [5] | [6] | [7] | [8]

Oc1c(Cl)ccc(Cl)c1Cl
inactive: [3] | [4] | [5] | [6] | [2] | [7] | [8]

C[C@]12CC[C@@H]3c4ccc(O)cc4CC[C@H]3[C@@H]1C[C@@H](O)[C@@H]2O
inactive: [3] | [4] | [5] | [6] | [2] | [7] | [8]

CCOC(C)=O
inactive: [2]

OCC1CCC(CO)CC1 (configuration not stated)
inactive: [2]
